p47phox inh = inhibitors of human p47phox binding. P14598. p47phox/p22phox peptide binding, fluorescence polarization, 2 h. inhibition, % at 24.7 µM. 220,000 tested, 0.53% active. AID 1274;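 active = inhibition above about 30%, limit read from the data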
Target sequence (P14598 whole entry, looked up): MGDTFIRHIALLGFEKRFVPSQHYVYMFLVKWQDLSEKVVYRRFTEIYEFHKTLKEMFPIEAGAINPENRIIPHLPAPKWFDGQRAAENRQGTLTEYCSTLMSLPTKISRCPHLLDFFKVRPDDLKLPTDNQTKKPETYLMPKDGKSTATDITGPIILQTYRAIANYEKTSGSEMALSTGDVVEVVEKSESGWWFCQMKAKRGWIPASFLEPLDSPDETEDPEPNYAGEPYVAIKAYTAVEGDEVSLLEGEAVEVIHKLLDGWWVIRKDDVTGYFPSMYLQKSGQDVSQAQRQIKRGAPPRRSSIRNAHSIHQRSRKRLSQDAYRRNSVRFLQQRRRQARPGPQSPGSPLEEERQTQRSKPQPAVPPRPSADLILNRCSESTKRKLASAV
14-3-3 Bad inh = disrupts binding of bovine 14-3-3 zeta to phospho-Bad peptide | 220,000 tested, 0.71% active | inhibition, % at 21.7 µM | P63103 | TR-FRET 14-3-3zeta/Dy647-pBad peptide displacement, 1 h | AID 781;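 active = inhibition above about 70%, limit read from the data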
Target sequence (P63103 whole entry, looked up): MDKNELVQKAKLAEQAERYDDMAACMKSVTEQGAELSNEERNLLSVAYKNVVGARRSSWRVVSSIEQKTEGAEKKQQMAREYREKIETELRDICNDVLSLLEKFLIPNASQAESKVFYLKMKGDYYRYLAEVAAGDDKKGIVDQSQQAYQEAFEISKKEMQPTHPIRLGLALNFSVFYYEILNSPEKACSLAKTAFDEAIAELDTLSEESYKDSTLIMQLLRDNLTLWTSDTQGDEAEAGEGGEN
Mcl1-Noxa inh = Mcl-1/Noxa interaction inhibition; inhibition, % at 21.7 µM; AID 1022; Q07820; TR-FRET Mcl-1/Noxa peptide binding, 2 h; 220,000 tested, 1.5% active;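 active = compounds that cut the protein-peptide binding signal by more than 50% relative to plate controls in a single-dose test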;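 also: His-tagged Mcl-1 with rhodamine Noxa BH3 peptide and terbium anti-His antibody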
Mcl1 Bid PPI = disrupts binding of human Mcl-1 to Bid peptide; Q07820; TR-FRET Mcl-1/Bid-Dy647 peptide binding, 1536-well; inhibition, % at 21.7 µM; 220,000 tested, 0.97% active; AID 1021;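 active = compounds that cut the binding signal by more than half at the single screening dose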;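 also: His-tagged Mcl-1 with europium anti-His antibody binding Bid BH3 peptide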
m-calpain inh = inhibitors of pig calpain II. inhibition, % at 16 µM. purified calpain II, fluorogenic peptide substrate, 30 min. 220,000 tested, 0.37% active;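 active = inhibition above about 50%, limit read from the data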
Mcl-1 Bim block = disrupts Bim peptide binding to human Mcl-1; Q07820; Bead-based flow cytometry, Bim peptide-Mcl-1 binding; inhibition, % at 10 µM; 190,000 tested, 0.1% active; AID 1009; in the data active = inhibition above about 40%
Of the large screens only hits and unclear results are named; the others gave an inactive call; [ ] = dose if it differs, or a comment. Rows were chosen to be rich in hits. Some 3.4% of all compounds tested hit in one or more screens of this group.

C#CCOCCOCCOCCNc1nc(N2CCN(C(=O)[C@H](CCCCN)n3cc([C@@H](N)CO)nn3)CC2)nc(N2CCN(C(=O)[C@H](Cc3cc4ccccc4[nH]3)n3cc([C@@H](N)CO)nn3)CC2)n1	p47phox inh 38.9 (no result: Mcl-1 Bim block)
CCN(CCO)Cc1cc(=O)oc2cc3c(cc12)CCC3	none (no result: p47phox inh)
Oc1c(Br)cc(Cl)cc1C=Nc1ccc(N2CCOCC2)cc1	none
Oc1c(CN2CCN(c3ccccc3)CC2)cc(Br)c2cccnc12	none (no result: Mcl-1 Bim block)
CS(=O)(=O)c1ccc(C(=O)OCC(=O)NC(=O)C2CCCCC2)cc1[N+](=O)[O-]	none
COc1ccc(N=c2oc3cc(O)ccc3cc2C(=O)Nc2ccccn2)cc1OC	Mcl1-Noxa inh 53
Cc1ccc(NS(=O)(=O)c2cc(C(=O)NCCSc3ccc(C)cc3)ccc2C)cc1	none
O=C(Nc1nc2c(cc3c4c(cccc42)CC3)s1)c1ccccc1Cl	none
O=c1cc(-c2ccc(O)c(-c3c(O)cc(O)c4c(=O)cc(-c5ccc(O)cc5)oc34)c2)oc2cc(O)cc(O)c12	Mcl1-Noxa inh 112.1
O=C(Cn1cc2c(n1)CCCCC2)NCc1ccccn1	p47phox inh 43
COc1ccc2nc(N3C(=O)/C(=C/c4ccccc4)NC3=S)sc2c1	Mcl1-Noxa inh 64
O=C(Nc1cccc(-c2cn3ccccc3n2)c1)c1cc2ccccc2oc1=O	p47phox inh 43, Mcl1-Noxa inh 59, Mcl1 Bid PPI 60
C#CCn1c(=NC(=O)c2ccc(S(=O)(=O)N3CCc4ccccc4C3)cc2)sc2cc(S(N)(=O)=O)ccc21	none
Cc1cc(NC(=O)/C=C/c2ccco2)ccc1NC(=O)c1ccccc1	none
COc1ccc(Cn2c(=O)cc(N)n(-c3ccccc3C)c2=O)cc1	14-3-3 Bad inh 97 (no result: Mcl-1 Bim block)
O=C(Nc1cccc(-c2nc3ncccc3o2)c1)c1sc2cc(Cl)ccc2c1Cl	none
CCn1c(P(C)(=O)O)nc2cc(NC(=O)c3ccccc3Cl)ccc21	none
CCOc1ccc(N(C(=O)CNC(=O)c2cccs2)C(C(=O)NCC2CCCO2)c2ccc(OC)c(OC)c2)cc1 (stereo unspecified)	none
CCc1ccc(S(=O)(=O)NCc2cn3c(C)csc3n2)s1	m-calpain inh 100
Cc1ccc2nc(-c3ccc(NC(=O)COC(=O)c4ccc(Br)o4)cc3)sc2c1	none
Cn1c(N)c(C(=O)COC(=O)CCc2nc3ccccc3s2)c(=O)n(C)c1=O	none
S=C(Nc1ccccc1Cl)N(CCN1CCCCC1)Cc1ccco1	none
O=C(NC(=S)Nc1nc2c(s1)CSc1ccccc1-2)c1ccccc1	Mcl1-Noxa inh 72.7
CC(=O)Nc1cccc(-c2cn3ccccc3n2)c1	none
CC#C[C@]1(O)CC[C@H]2[C@@H]3CCC4=CC(=O)CCC4=C3[C@@H](c3ccc(N(C)C)cc3)C[C@@]21C	Mcl1-Noxa inh 67.2
CCOc1ccc(NC(=O)COc2ccc(C(=O)NCCc3ccccc3)cc2)cc1	14-3-3 Bad inh 72.1[fluorescence artefact?]
CCN(CC)S(=O)(=O)c1cc(NC(=O)CSc2nnc(-c3cccs3)o2)ccc1C	p47phox inh 51.9
CCc1nc(N2CCN(Cc3ccc4c(c3)OCO4)CC2)c2oc3ccccc3c2n1	14-3-3 Bad inh 80
COC(CNC(=O)CNC(=S)N(Cc1ccccc1)Cc1cccnc1)OC	none
COc1ccc(Cn2c(C)nc3oc4cc(OC)ccc4c(=O)c3c2=O)cc1	none
CN(C)CCCCOc1ccccc1-c1ccccc1	Mcl1 Bid PPI 73.0
Cc1ccc(CNC(=O)c2cc3c(C)nc4ccccc4c3o2)cc1	none
O=C1[C@H](CC[C@H](O)c2ccc(F)cc2)[C@@H](c2ccc(O)cc2)N1c1ccc(F)cc1	none
COc1ccccc1CNC(=O)/C=C/c1ccc(Br)o1	Mcl1-Noxa inh 70
O=C(Nc1cccc(S(=O)(=O)NC2=NCCCCC2)c1)c1cccnc1Cl	none (no result: Mcl-1 Bim block)
Cc1ccc(C)c(OCC(=O)Nc2ccc3c(c2)OCO3)c1C	Mcl1 Bid PPI 85.0
O=c1c2ccccc2c(C=Nc2ccccc2O)c(O)n1-c1nccs1	none (no result: Mcl-1 Bim block)
Cc1cc(C(=O)NCCc2ccc(S(N)(=O)=O)cc2)no1	none
Cc1nc(SCC(=O)NC(=O)NC(C)C)nc(C)c1C	Mcl1-Noxa inh 64
Cc1cc(S(=O)(=O)n2cnc3cc([N+](=O)[O-])ccc32)ccc1Cl	none
CC(=O)Nc1ccc(S(=O)(=O)Nc2nc3ccccc3nc2Nc2ccc(N)cc2)cc1	Mcl1-Noxa inh 58 (no result: Mcl-1 Bim block)
Cc1ccc2nc(-c3ccc(NC(=O)COC(=O)c4ccc([N+](=O)[O-])o4)cc3)sc2c1	Mcl1-Noxa inh 71, Mcl1 Bid PPI 62
CCN(CC)CCOc1ccccc1C(C)=O	none
CC(C)CNC(=O)c1ccccc1SCC(=O)NC12CC3CC(CC(C3)C1)C2	none
CC1CCCC(NC2CCCCNC2=O)C1 (stereo unspecified)	Mcl1 Bid PPI 83
COc1ccc2nc(Nc3sc4c(c3C(N)=O)CCCC4)sc2c1	Mcl1-Noxa inh 99.7
CCc1nc(N2CCCCC2)c2oc3ccccc3c2n1	none
O=C(CN1C(=O)c2cccc3cccc1c23)Nc1ccc(S(=O)(=O)N2CCOCC2)cc1	Mcl1 Bid PPI 90.4
CC(C)(C)SCCNC(=O)CN(c1ccccc1)S(=O)(=O)c1ccccc1	none
CCN(CC)C(=O)CN(C)S(=O)(=O)c1cccc2nsnc12	Mcl1 Bid PPI 76
Cc1cccc(OCCCCCn2ccnc2)c1	Mcl1 Bid PPI 51.1
CC(C)=CCN1CCN(Cc2cc(C(C)C)n[nH]2)CC1CCO (stereo unspecified)	none
Cc1cc(C)n(CC(=O)N/N=C/c2ccc3c(c2)OCO3)n1	none
COc1ccc(NC(=O)Cn2nnc(C(=O)NCc3ccccc3)c2N)c(OC)c1	none
O=C(NCCc1ccccc1)c1ccc2nc(-c3ccco3)c(-c3ccco3)nc2c1	Mcl1-Noxa inh 103, Mcl1 Bid PPI 56
CC(C)Cn1c(N)c(C(=O)COC(=O)c2ccc(F)cc2)c(=O)n(C)c1=O	m-calpain inh 53.0
CCS(=O)(=O)N1CCN(CC2CC3C=CC2C3)CC1 (stereo unspecified)	none
Cc1ccc(-n2c(SCC3CNC(=O)O3)nnc2-c2ccccc2)cc1C (stereo unspecified)	none
O=C(Nn1cnnc1)c1ccccc1CCc1ccccc1	Mcl1 Bid PPI 97.1
Cc1cccc(NC(=O)Cn2c(O)c(N=NC(=O)c3ccccc3O)c3ccccc32)c1	p47phox inh 32.7, Mcl1-Noxa inh 66.4, Mcl1 Bid PPI 66.2
O=C(CSc1nc2ccccc2[nH]1)Nc1nc(-c2ccc(Br)cc2)cs1	none

Source: PubChem BioAssay
